# From PubChem
# Rows were chosen to be rich in hits. Some 1.3% of all compounds tested hit in one or more screens of this group.
# VHR inh abs – inhibitors of human VHR1 phosphatase (DUSP3); recombinant VHR phosphatase, pNPP absorbance; inhibition, % at 13.3 µM; 290,000 compounds, 0.52% hits; AID 1654; P51452; in the data active = inhibition above about 50%
# Target sequence (P51452 whole entry, looked up): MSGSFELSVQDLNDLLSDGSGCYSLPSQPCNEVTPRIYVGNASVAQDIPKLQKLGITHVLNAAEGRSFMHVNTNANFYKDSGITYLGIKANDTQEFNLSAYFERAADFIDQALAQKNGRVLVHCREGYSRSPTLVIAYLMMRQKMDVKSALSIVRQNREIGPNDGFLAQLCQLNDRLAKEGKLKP
# BH1578 lux ind – induces V. cholerae light production without autoinducers | V. cholerae BH1578 lux reporter, luminescence, 6 h | activation, % at 18.7 µM | 350,000 compounds, 0.16% hits | AID 588436; in the data active = activation mostly above about 9.7%, no sharp cut-off
# SSB-PriA inh – blocks PriA binding to SSB C-terminal tail; AlphaScreen SSBct-PriA binding, biotinylated peptide; inhibition, % at 33 µM; 430,000 compounds, 0.6% hits; AID 1272365; in the data active = inhibition mostly above about 37%, no sharp cut-off; inactive = mostly below about 20%;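 note: plate controls were negative control peptide for no effect and reference peptide for full effect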
# 3CLpro inhibitor – SARS-CoV 3CLpro protease inhibition | P0C6X7 | recombinant SARS-CoV 3CLpro, quenched FRET peptide cleavage | inhibition, % at 6 µM | 290,000 compounds, 0.14% hits | AID 1706; in the data active = inhibition above about 12%
# CCHF vOTU inh – CCHFV vOTU protease inhibition; 370,000 compounds, 0.55% hits; Pep-AMC fluorescence; AID 651958; inhibition, % at 11.5 µM; in the data active = inhibition above about 30%; note: 0% = vehicle wells with enzyme and 100% = no enzyme wells
# TcdB inh – blocks C. difficile toxin B glycohydrolase activity. P18177. TcdB glycohydrolase enzymatic assay, plate reader. inhibition, % at 9.99 µM. 350,000 compounds, 0.24% hits. AID 652162; in the data active = inhibition above about 10%
# Starred values were filed as active, the others as inactive; i = inactive; · = not tested or not shown; ! = not active in a repeat.
SMILES,VHR inh abs,BH1578 lux ind,SSB-PriA inh,3CLpro inhibitor,CCHF vOTU inh,TcdB inh
Cc1cc(=O)n(Cc2ccc(OC(C)C)cc2)c(=S)[nH]1,52*,i,-8,1,-4,-1
Cc1ccc(C2CC(=O)Nc3c2ccc2ccccc32)cc1[N+](=O)[O-] (stereo unspecified),4,0,42*,5,-14,·
O=C(CNC(=O)/C=C/c1ccccc1)N=Nc1c(O)n(Cc2ccccc2)c2ccccc12,56*,·,·,0,-8,0
Cc1cccnc1NC(=S)NCCc1ccccc1,28,-1,11,9,14,0
COc1ccc(Cl)c2sc(N(CCN3CCOCC3)C(=O)c3ccno3)nc12,·,·,-7,·,·,·
COc1ncccc1-c1cnc2cccnn12,·,-1,·,·,-79,1
CCc1ccc(/C=C(/C#N)C(N)=S)cc1,3,0,38*!,-1,9,·
CSC(=S)NN=C(C)c1cccc(C)n1,·,i,55*,·,16,-1
Cc1cccc2c(=O)c(C(=O)NCCCN3CCOCC3)c[nH]c12,53*,-5,8,1,1,·
COc1cccc(C(=O)NC2CCSC2=O)c1 (stereo unspecified),-8,i,0,-2,7,·
Cc1oncc1C(=O)NC1CCC(Oc2ncccn2)CC1 (stereo unspecified),·,·,-2,·,·,·
O=S(=O)(NCC1(O)CCCC1)c1ccccc1F,·,·,-1,·,·,·
O=C(c1c(F)cccc1F)N1CCN(C[C@H](O)C2CC2)CC1,·,·,-6,·,·,·
Cc1ccc2nc(NC(=O)COc3ccccc3)sc2c1,·,·,-5,·,·,·
CC(C)Nc1ccc(Nc2ccnc3cc4ccccc4cc23)cc1,16,0,97*,-3,21,7
O=C(CN1CCN(Cc2ccccc2)C1=O)NCCCN1CCOCC1,50*,·,-12,3,-6,1
COc1ccc(C2=NN(C(=O)CSc3nnc(CNC(=O)c4cccc(C)c4)n3-c3ccccc3)C(c3cccc(OC)c3OC)C2)cc1 (stereo unspecified),·,·,3,·,·,·
COc1cc(NC(=O)CSc2ccc(-c3ccccn3)nn2)cc(OC)c1,10,0,78*,2,11,0
O=C(c1ccc(S(=O)(=O)N2CCOCC2)cc1)N1CCN(c2ncccn2)CC1,·,·,-20,·,·,·
OC(CNCCC1C=Nc2ccccc21)Cn1c2ccc(Cl)cc2c2cc(Cl)ccc21 (stereo unspecified),3,0,65*,-2,8,·
CN(C1CCCC1)S(=O)(=O)c1ccc(C(=O)Nc2ccccc2C#N)cc1,·,·,-5,·,·,·
C[C@@H]1CN([C@H](C)CO)S(=O)(=O)c2ccc(-c3ccncc3)cc2O[C@H]1CN(C)Cc1ccc(Oc2ccccc2)cc1,·,·,·,·,·,-12
O=C(COc1ccc2ccccc2c1)NCCOc1ccc2c(c1)OCO2,·,·,37*,·,·,·
COc1cnc(-c2ccccn2)nc1Oc1ccc(F)cc1F,6,i,53*,3,-7,1
Cn1ccnc1SCC(=O)Nc1ccc(Oc2ccccc2)cc1,21,2,40*,-2,-3,·
SMILES,VHR inh abs,BH1578 lux ind,SSB-PriA inh,3CLpro inhibitor,CCHF vOTU inh,TcdB inh
Cn1c(=O)c2c(nc(N3CCC(Cc4ccccc4)CC3)n2CCSc2nc3ccccc3s2)n(C)c1=O,·,·,-10,·,·,·
Cc1cc(C(=O)NNc2ccc(Cl)cc2)no1,31,i,-3,6,13,·
COc1cc(Cc2ccc(N)c(OC)c2)ccc1N,-14,0,20,-1,0,15*
Cn1cc(-c2ccco2)nc1CCNC(=O)c1ccc2c(c1)OCO2,·,·,-6,·,·,·
C/C(=N\N1C(C)CCCC1C)c1ccccc1O (stereo unspecified),53*,i,·,-5,-7,0
Nc1nc(-c2ccccn2)nc2ccc(Cl)cc12,·,·,116*,·,·,·
CCCCc1ccc(NC(=S)NCc2cccc(OC)c2)cc1,24,-7,-46,7,14,1
COc1cnc(-c2ccccn2)nc1Oc1ccc(Cl)cc1,21,i,52*,6,-3,·
COc1ccc(C)cc1N(C(=O)c1ccco1)C(C(=O)NC1CCCC1)c1ccc(N2CCOCC2)cc1 (stereo unspecified),52*,0,-12,-3,2,1
Cc1ccc(S(=O)(=O)N2[C@@H](c3ccc(Br)cc3)C(C(=O)O)=CC[C@H]2c2ccc(C(C)C)cc2)cc1,·,-2,-11,·,5,1
O=C(CSCc1ccccc1)NCC(O)c1ccc2c(c1)CCO2 (stereo unspecified),·,·,-9,·,·,·
CC(=O)Nc1ccc(OC(=O)Oc2ccc(NC(C)=O)cc2)cc1,-30,-1,-5,0,4,11*
COc1ccc(CNC(=O)c2sc(=O)n(Cc3cc(Cl)ccc3OC)c2C)cc1,·,i,·,·,3,1
Cc1cc(SCC(=O)N/N=C/c2ccco2)nc2ccccc12,25,i,·,4,20,14*
Cc1cc(Cl)cc2sc(N(Cc3cccnc3)C(=O)CN3C(=O)CCC3=O)nc12,·,·,-1,·,·,·
COc1cc2c(cc1OC)-c1cc3ccc(OC)c(OC)c3c[n+]1CC2,·,4,4,·,21,2
O=C(NCCOc1ccc(-c2cccs2)nn1)C1c2ccccc2Oc2ccccc21,·,·,-15,·,·,·
CN(C)C(CNC(=O)c1ccccc1F)c1cn(C)c2ccccc12 (stereo unspecified),·,·,-1,·,·,·
COC(=O)CN(C)C(=O)c1ccc(OC)c(OC2CCN(C(C)C)CC2)c1,57*,-1,-16,-8,-11,2
O=C(CCc1csc(NS(=O)(=O)c2ccccc2)n1)NCC1CCCCC1,·,·,-15,·,·,·
Cc1ccc(O)c(C(=O)c2cnc3c(c2)COc2ccc(C)cc2-3)c1,0,0,39*,4,2,·
O=C(NC(=S)Nc1cccc2cc(O)ccc12)c1ccccc1Br,26,i,15,4,8,1
CC(=NNC(=O)c1ccccc1F)c1ccccn1,·,·,51*,·,·,·
CCOC(=O)c1nnn(-c2nonc2N)c1-c1ccccc1Cl,12,i,-2,1,-2,16*
Cc1ccc(NCc2ccc(O)c3ncccc23)cc1C,34,0,41*,1,11,1
SMILES,VHR inh abs,BH1578 lux ind,SSB-PriA inh,3CLpro inhibitor,CCHF vOTU inh,TcdB inh
N#CC(=C(O)c1ccccc1Br)c1nc2ccccc2[nH]1,·,·,-16,·,·,·
O=C(Cc1ccccc1)NC1CCCCC1,·,0,·,·,10,-6
CCCOC(=O)CSC1=C(C#N)C(c2ccccc2Cl)CC(=O)N1 (stereo unspecified),50*,0,-12,0,-7,0
NC(=O)c1ccccc1OCC#CCNS(=O)(=O)C1CC1,·,·,-14,·,·,·
O=C(Nc1nc(-c2cc(Cl)sc2Cl)cs1)c1ccc2c(c1)OCCO2,·,·,-3,·,·,·
Cc1ccc(OCCCC(=O)Nc2ccc3c(c2)OCO3)c(C)c1,·,·,36*,·,·,·
